Drawing on PubChem BioAssay (NCI), this text covers growth for 31 compounds.

The structures appear in SMILES notation. Compounds without any hit were thinned out: in the full panel of roughly 83,000, 20% have a hit.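 Method: cells in 96-well plates; compound added at one concentration; 48 h incubation; percent growth measured; values under 10 scored active.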 Unmarked numbers belong to inactive results. Active and inactive are the calls of the source.

For this experiment, the system named is CAKI-1 renal. The experiment is described as follows: NCI-60 one-dose screen, 48 h (100 = growth as untreated, 0 = no growth, -100 = all killed). Conditions: 10 µM unless noted.
Turning to `COc1cc2c(cc1O)CC[C@@H]1[C@@H]2CC[C@]2(C)[C@@H](NCCN(C)C)CC[C@@H]12`, the growth was -95.9% (active).
As for `COc1cccc2c1C(=O)c1c(O)c3c(c(O)c1C2=O)C[C@](O)(C(=O)CO)C[C@H]3O[C@@H]1C[C@@H](NC(=O)CCCN(C)C2(c3ccc(F)cc3)CC3CCC2C3)[C@H](O)[C@@H](C)O1` (stereo partly specified), the growth is 61.9%.
On to `O=c1cc(CSc2nnc(SCc3cc(=O)oc4c3ccc3ccccc34)o2)c2ccc3ccccc3c2o1`, for which the growth was 97.4%.
For `COc1cc2c(cc1O)CC[C@@H]1[C@@H]2CC[C@]2(C)[C@@H](OCCN(C)C)CC[C@@H]12`, the growth was 75.3%.
Take `COc1ccc(-c2nnc(SCC(=O)c3ccc(Cl)cc3)o2)cc1`: the growth was 98.1%.
On to `NC(=NCCCOc1ccc(Cl)cc1)Nc1ccc(C(F)(F)F)cc1`, for which the growth was 60.5%.
As for `CCCCC[C@H]1C/C=C2/C(=O)C=C[C@@H]2C/C=C\CCCC(=O)O1`, the growth is 8.56% (active).
For the compound `CNC(=O)c1cc(Oc2ccc(NC(=O)Nc3ccc(Cl)c(OC(F)(F)F)c3)c(F)c2)ccn1`, the growth was 45.8%.
As to `COc1ccc2c(c1)C(=O)/C(=C/c1cccnc1)CC2`, the growth is 90.8%.
As for `COc1cccc(-c2nc(SCC(=O)Nc3ccc(C(=O)/C=C/c4ccc(OC)c(OC)c4)cc3)[nH]c(=O)c2C#N)c1`, the growth is 88.4%.
Turning to `CCCn1c(=O)[nH]c(N)c([C@H]2c3ccccc3Oc3[nH]c(=O)n(CCC)c(=O)c32)c1=O`, the growth is 86.1%.
On to `C=C1C(=O)O[C@H]2[C@H]1CC/C(COC(=O)NCc1ccc(OC)c(OC)c1)=C\CC[C@@]1(C)O[C@@H]21`, for which the growth was 32.9%.
Consider `N#CN1CC[C@H](C(=O)Nc2cc3cc(C(N)=O)ccc3cn2)C1`, for which the growth was 11.9%.
Take `O=C1c2c(O)cc(O)cc2-c2c(-c3ccc(O)cc3)oc3cc(O)cc1c23`: the growth is 33%.
Regarding `O=C1/C(=C/c2ccccc2O)N=C2SCCCN12`, the growth was 85.1%.
`COc1ccc(CN2c3ccccc3Sc3ccccc32)c(C(F)(F)F)c1`: the growth is 32.5%.
Take `COc1ccc(-c2nc(SCC(=O)Nc3ccc(C(=O)/C=C/c4ccc(Cl)cc4)cc3)[nH]c(=O)c2C#N)cc1`: the growth is 82.8%.
Consider `COc1ccc2c(c1)CC/C(=C\c1cncc(Br)c1)C2=O`, for which the growth is 86.6%.
On to `COc1ccc2c(c1)C(=O)/C(=C/c1ccccn1)CC2`, for which the growth is 74.4%.
As to `Cc1nc(Nc2ccc(F)c(Cl)c2)sc1C(=O)O`, the growth is 8.86% (active).
`CCOC(=O)c1sc(Nc2ccc(Cl)cc2)nc1C`: the growth is 10.4%.
For the compound `CC(=O)c1cc(C(=O)c2ccc3c(c2)Sc2ccccc2N3)n2ccccc12`, the growth was 24.1%.
In the case of `CC(=O)O[C@H]1C(=O)[C@@]2(C)[C@H]([C@H](OC(=O)c3ccccc3)[C@]3(O)C[C@H](OC(=O)[C@H](OC(=O)CCC(=O)OC4CCC(S/N=C(N)/N=C(\N)N(C)C)CC4)[C@@H](NC(=O)c4ccccc4)c4ccccc4)C(C)=C1C3(C)C)[C@]1(OC(C)=O)CO[C@@H]1C[C@@H]2O` (stereo partly specified), the growth is 25.5%.
`CC(=O)OC[C@H]1O[C@H](OC(C)=O)[C@H](NC(=O)/C=C/CCl)[C@@H](OC(C)=O)[C@@H]1OC(C)=O`: the growth was 101%.
As for `COc1cc(-c2nc(C(=O)NCC(=O)NO)nn2-c2ccc(Cl)cc2)cc(OC)c1OC`, the growth is 89.3%.
With `C=C1C(=O)O[C@H]2[C@H]1CC/C(COC(=O)NCCc1ccc(OC)c(OC)c1)=C\CC[C@@]1(C)O[C@@H]21`, the growth was 45.2%.
Consider `CC/C=C\C[C@H](O)C/C=C1/C(=O)C=C[C@@]1(C)C/C=C\CCCC(=O)OC`, for which the growth was 96.9%.
Consider `Cc1ccc2oc(=O)cc(C3c4ccc([nH]4)C(c4cc(=O)oc5ccc(C)cc45)c4ccc([nH]4)C(c4cc(=O)oc5ccc(C)cc45)c4ccc([nH]4)C(c4cc(=O)oc5ccc(C)cc45)c4ccc3[nH]4)c2c1` (stereo unspecified), for which the growth is -13.6% (active).
The result for `COc1cccc2c1C(=O)c1c(O)c3c(c(O)c1C2=O)C[C@](O)(C(=O)CO)C[C@H]3O[C@@H]1C[C@@H](NC(=O)CCCCCN(C)C2(c3ccc(F)cc3)CC3CCC2C3)[C@H](O)[C@@H](C)O1` (stereo partly specified) reads 52.6%; that for `NC(=NCCCC1(c2ccccc2)CCCC1)Nc1ccc(Cl)cc1`, 64.9%; that for `CCC#CC[C@H](O)C/C=C1/C(=O)C=C[C@@H]1C/C=C\CCCC(=O)OC`, -18.3% (active).
